Compound activity as filed in PubChem BioAssay.
MCF10A rereplic – A quantitative high throughput screen for small molecules that induce DNA re-replication in MCF 10a normal breast cells; actives 2.9% (n = 350,000); MCF 10A DNA re-replication, Hoechst nuclear intensity, 48 h; Potency, µM (doses to about 46.1 µM), inactives show at the highest dose activity, positive = re-replication, hits mostly activators; note: % of control where 0% means no effect; nearly all actives have a fitted effect of over 50% in size
A-T KAP1 phos – qHTS Assay for Identifying a Potential Treatment of Ataxia-Telangiectasia; F2112 A-T fibroblasts, KAP-1 phosphorylation AlphaLISA; neocarzinostatin DNA damage 30 min before lysis; Potency, µM (doses to about 57.5 µM), without a hit: top-dose activation, actives largely listed as activators; actives 0.19% (n = 320,000); AID 485349, 2010; note: % of control where 0% means no effect; nearly all actives have a fitted effect of over 45% in size
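ATM-like activity read as KAP-1 phosphorylation via AlphaLISA donor/acceptor antibody pairs after lysis and 6 hr at 25C. Cells were ATM-null patient fibroblasts (F2112, hTERT), dosed 60 min, then exposed to the DSB inducer NCS for 30 min.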
SW480 rereplic – A quantitative high throughput screen for small molecules that induce DNA re-replication in SW480 colon adenocarcinoma cells. actives 1.8% (n = 340,000). Potency, µM (series often up to 46.1 µM), without a hit: at the top dose re-replication activation, usual class: activators. SW480 DNA re-replication, Hoechst DNA content imaging, 48 h; note: % of control where 0% means no effect; nearly all actives have a fitted effect of over 55% in size
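Image-based DNA-content assay: after two days of treatment, nuclei were labelled with the DNA dye Hoechst and imaged, and hits were compounds raising the count of nuclei showing high fluorescence intensity.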
Integrin act MD – qHTS for Activators of Integrin-Mediated Alleviation for Muscular Dystrophy; alpha7betagal myoblasts, beta-gal FDG fluorescence, 48 h; Potency, µM (doses to about 38.3 µM), without a hit: top-dose activation, actives largely listed as activators; actives 0.064% (n = 350,000); AID 624291, 2012;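 note: 100% = response of the positive control SU9516; nearly all actives have a fitted effect of over 60% in size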
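alpha7betagal+/- myoblasts (passage 13, 250/well) treated 48 h at 37C with compounds at 1:260 dilution of DMSO stock. Lysed, then beta-galactosidase activity read as FDG fluorescence (ex 480/em 540) after 30 min, with pre-read for autofluorescence.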
Mito fusion act – qHTS Assay for Small Molecule Inhibitors of Mitochondrial Division or Activators of Mitochondrial Fusion | AID 485298, 2010 | S. cerevisiae fusion-defective mutant growth rescue, CellTiterGlo 48 h | actives 0.23% (n = 320,000) | Potency, µM (series often up to 46.1 µM), for the others: at the highest dose growth rescue (activation), actives largely listed as activators; note: % of control where 0% means no effect; nearly all actives have a fitted effect of over 45% in size
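Temperature-sensitive fusion-defective S. cerevisiae (e.g. fzo1-1, mgm1-5) were grown with compound in YPEG medium (3% ethanol, 3% glycerol) for 48 hours at 37C. Growth rescue was measured as viability by CellTiterGlo luminescence after 10 minutes at ambient.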
An asterisk follows results filed as active; ? = inconclusive; · = no result given; [ ] = remark or other dose. Most compounds without a hit are left out; they make up all but 4.2% or so of the library. Calls come from the whole dose curve; as a rule, active = well fitted activation curve with a large enough effect; inconclusive = small, poorly fitted or top-dose-only effect; inactive = no such curve, though single readings can be large or run the other way. Potency is the fitted concentration of half-maximal effect.

SMILES	MCF10A rereplic	A-T KAP1 phos	SW480 rereplic	Integrin act MD	Mito fusion act
Cc1cc(N2CCCC2)c(F)cc1/C=C\[N+](=O)[O-]	?	9%	29µM*	-56%	2%
CCCN(C)C[C@@H]1Oc2ncc(Br)cc2C(=O)N([C@@H](C)CO)C[C@H]1C	·	·	·	-4%	·
Cc1sc(NC(=O)/C=C/C(=O)O)c(C(N)=O)c1-c1ccc(C(C)(C)C)cc1	21µM*	-12%	?	-20%	16%
Cc1ccc(-n2nc3cc(C)c(N)cc3n2)cc1	18µM*	14%	?	-2%	13%
CC1CCN(S(=O)(=O)c2cccc(C(=O)N(C)C3(C)CCS(=O)(=O)C3)c2)CC1 (stereo not given)	7%	-8%	11%	6%	9%
COCCNC(=O)COC(=O)/C=C/c1c(C)nn(Cc2ccc(Cl)cc2Cl)c1Cl	13µM*	6%	-27%	0%	3%
CC(C)(C)C(=O)NC(Nc1cccc2cccnc12)C(Cl)(Cl)Cl (stereo not given)	21µM*	0%	23µM*	-46%	1%
CC1(C)Cc2c(c(N3CCOCC3)nc3sc4c(NN)ncnc4c23)CS1	23µM*	-4%	?	-56%	0%
COc1cc(OC)c2ccc(=O)oc2c1C(CC(=O)N1CCOCC1)c1ccc(N(C)C)cc1 (stereo not given)	-7%	43%	-14%	0%	6%
C=C1c2cc3c(cc2NC(=S)N1Cc1ccccc1)OCO3	-28%	3%	?	17%	-9%
C[C@H](CO)N1C[C@H](C)[C@@H](CN(C)C(=O)Nc2cc(F)ccc2F)Oc2ncc(-c3cccc(F)c3)cc2C1=O	·	·	·	-12%	·
COc1ccc(-c2cc(C(F)(F)F)nc(S(=O)(=O)CCCC(=O)Nc3cccnc3Cl)n2)cc1OC	12µM*	0%	3%	-71%	-6%
CCCc1cc(NCc2ccccn2)n2nc(C)c(-c3ccccc3)c2n1	?	14%	3.3µM*	-54%	-28%
O=C1/C(=C/c2ccco2)N=C(N2CCCCC2)N1c1ccccc1	?	12%	?	13%	0%
Cc1ccc2oc(-c3ccc(C)c(NC(=S)NC(=O)c4cccs4)c3)nc2c1	10µM*	1%	-6%	?	1%
CC(=O)c1cccc(NC(=O)Cn2cnc(S(=O)(=O)N3CCOCC3)c2)c1	-6%	-4%	-3%	-2%	1%
c1ccc(Cn2ncc3c(NCc4ccco4)ncnc32)cc1	-6%	16%	5%	-34%	0%
COc1ccccc1NC(=O)C1CCC(CNc2c(N3CCCCC3)c(=O)c2=O)CC1 (stereo not given)	0%	6%	-14%	2%	-2%
CC1(C)CC(N=Cc2c(O)n(Cc3ccc4c(c3)OCO4)c(=O)c3ccccc23)CC(C)(C)N1	0%	-18%	?	-21%	3%
COc1ccc2cc(S(=O)(=O)c3ccccc3)c(=O)oc2c1	?	-5%	?	4%	-1%
C(=Cc1c[nH]c2ccccc12)c1nccc2ccccc12	1.6µM*	·	6.5µM*	-58%	·
Cc1cc2nn(-c3cccc4ccccc34)nc2cc1N	21µM*	6%	17%	15%	6%
CN(C)CCCOc1ccc(C(C)(C)c2ccccc2)cc1	?	-2%	-3%	-65%	-22%
CCN1CCc2c(sc(NC(=O)c3ccc(S(=O)(=O)N(CC)c4ccccc4)cc3)c2C(N)=O)C1	12µM*	-5%	?	-50%	-1%
Cc1cc(=O)oc2cc3c(cc12)OCCN3	8.2µM*	?	?	21%	-3%
SMILES	MCF10A rereplic	A-T KAP1 phos	SW480 rereplic	Integrin act MD	Mito fusion act
CCCCN(c1nc2ccccc2nc1Cl)S(=O)(=O)c1ccc(C)cc1	?	10µM*	-9%	-10%	-31%
Cc1ccccc1-n1c(-c2ccoc2C)n[nH]c1=S	1%	25%	-5%	27%	-4%
COc1cccc(CN2CCNC(=O)C2CC(=O)N(C)CCc2ccccn2)c1OC (stereo not given)	·	3%	·	·	1%
COc1cccc(/C=N/NC(=O)C(=O)N/N=C/c2cccc(OC)c2OC)c1OC	7%	4%	16µM*	16%	-12%
Clc1ccc(CSc2nnc(-c3c[nH]c4ccccc34)o2)cc1	21µM*	1%	1%	6%	4%
CN(CCNC(=O)c1c[nH]c2c1ccc1ccccc12)CCNC(=O)c1c[nH]c2c1ccc1ccccc12	?	·	?	-57%	·
COc1ccc2c(c1)/C(=C/c1cc(OC)c(OC)c(OC)c1)C(=O)N2	?	·	2.6µM*	-45%	·
FC(F)(F)c1cccc(Sc2nc(-c3ccccc3)nnc2C(F)(F)F)c1	7.3µM*	3%	?	-21%	7%
CCc1ccc(CN2CCC(Oc3cc(C(=O)NC4CC4)ccc3OC)CC2)cc1	·	·	·	-9%	·
O=C(Nc1nnc(SCc2ccc(F)cc2)s1)c1ccco1	0%	-5%	2%	18%	12%
CC(C)C(NC(=O)C(CC(=O)O)NC(=O)C(CCCCN)NC(=O)C(N)CCCN=C(N)N)C(=O)NC(Cc1ccc(O)cc1)C(=O)O (stereo not given)	1%	·	3%	·	·
COc1cc(Cl)c([C@@H]2C[C@H]3CN(c4ccccc4)C(=O)[C@]34CCCN24)cc1OC	7%	-4%[11.5 µM]	-18%	17%	6%
NC(=S)NN=Cc1c[nH]c2nccnc12	·	·	·	-12%	·
C/C(=N\NC(=O)c1ccccc1O)c1ccc(NC(=O)Cc2ccccc2)cc1	-2%	-1%	12µM*	-21%	0%
COc1c(Cl)cnn(-c2ccc(Cl)c(Cl)c2)c1=O	23µM*	-12%	?	-10%	0%
CC1C(=O)N2CCCc3cc(NC(=O)COc4ccccc4)cc1c32 (stereo not given)	8%	-15%	-7%	19%	11%
CC(=O)Nc1cc2c(s1)c1cnn(Cc3ccccc3F)c(=O)c1n2C	·	-13%	·	·	-6%
CCN(CC)c1ccc(/C=N/Nc2nc(C)cc(C)n2)cc1	?	-2%	18µM*	-37%	-1%
CN(C)c1ccc(-c2cc3ccccc3c(=O)o2)cc1	15µM*	8%	13µM*	36%	·
